Measured values: PubChem BioAssay AID1508621 (National Center for Advancing Translational Sciences (NCATS), 2021)
Records with an inconclusive call do not appear. A call without a number means that no potency is given here. Calls of active or inactive are those of the source. Calls follow the shape of the dose curve; as a rule, active = well fitted inhibition curve with a large enough effect; inconclusive = small, poorly fitted or top-dose-only effect; inactive = no such curve, though single readings can be large or run the other way.

Assay: Confirmatory qHTS for Identification of Small Molecule Inhibitors of Huntingtin Promoter Activity; also: nearly all actives have a fitted effect of over 65% in size
Conditions: HEK293 HTT promoter firefly luciferase reporter, 24 h; series mostly up to 57.5 µM
Source text: Assay Provider: Russell L. Margolis M.D.
Department Neurology, Johns Hopkins University School of Medicine, Baltimore, MD
Huntington's Disease (HD) is a neurodegenerative disorder caused by a CAG repeat expansion in exon 1 of huntingtin (HTT). While there are currently no disease-modifying treatments for HD, recent efforts have focused on development of nucleotide-based therapeutics to lower HTT expression. As an alternative to siRNA or oligonucleotide methods, we hypothesized that suppression of HTT expression might be accomplished by small molecules that either (1) directly decrease HTT expression by suppressing HTT promoter activity or (2) indirectly decrease HTT expression by increasing the promoter activity of HTT-AS, the gene antisense to HTT that appears to inhibit expression of HTT.
We developed and employed a high throughput screen for modifiers of HTT and HTT-AS promoter activity using luminescent reporter HEK293 cells; of the 52,041 compounds tested, we identified 898 replicable hits. We used a rigorous stepwise approach to assess compound toxicity and the capacity of the compounds to specifically lower huntingtin protein in 5 different cell lines, including HEK293 cells, HD lymphoblastoid cells, mouse primary neurons, HD iPSCs differentiated into cortical-like neurons, and HD hESCs. We found no compounds which were able to lower huntingtin without lowering cell viability in all assays, though the potential efficacy of a few compounds at non-toxic doses could not be excluded.
SEQUENCE No. (1, 2, 3, etc.); […] (e.g., Cells, Incubation, Reagent, etc.); VALUE and DESCRIPTION.
1; Reagent; 4 uL; 2,500 Hek293 luciferase reporter cells per wells
3; Compound; 23 nL; Control inhibitor / compound library
5; Reagent; 2.5 uL; Firefly Luc reagent; Dual-Glo Luciferase Reporter Assay System (Promega)
6; Time; 10 min; room temperature incubation
7; Detection; Luminescence; FLuc
NOTES (numbers refer to sequence above)
1; High-throughput screening, measuring luminescence from a Hek293 luciferase reporter, was performed in 1,536 well white-walled tissue-culture treated plates. 2,500 cells were plated in 4 uL of Opti-MEM per well using a Multidrop Combi Reagent Dispenser (ThermoFisher).
2; Assay plates were cultured for 24 hours.
3; Control inhibitor (PTC124; final concentration of 50 uM) and compound library (at final concentrations of 460 nM - 57.5 uM) were added to the assay plate using the Kalypsis Pintool Robotic System equipped with 1536 pinheads.
4; Cells were then incubated for 24 hours at 37C prior to luminescence measurements.
5; In all cases, luminescence was measured using the Dual-Glo Luciferase Reporter Assay System (Promega) following the manufacturer's instructions.
6; Room temperature incubation.
7; Luminescence signal was obtained using the PerkinElmer ViewLux plate reader. Results were normalized to vehicle control (0% activity) and zero RLU (-100% activity).
Potency is read from the fitted curve at half-maximal effect.

Compound	Potency
Cc1ccccc1Cn1cccc(C(=O)Nc2nc3ccccc3s2)c1=O	12 µM (active)
Nc1c(C(=O)Nc2ccc(Cl)c(C(F)(F)F)c2)sc2nc3c(cc12)N1CCC3CC1	12 µM (active)
Cc1cccc(-n2c(/C=C\c3cccc(Br)c3)nc3ccccc3c2=O)c1	inactive
CC(C)(O)C=CC(=O)[C@](C)(O)[C@H]1[C@H](O)C[C@]2(C)[C@@H]3CC=C4[C@@H](C=C(O)C(=O)C4(C)C)[C@]3(C)C(=O)C[C@@]12C	0.757 µM (active)
CCCCc1ccc(NC(=O)c2cccn(Cc3ccc(Cl)cc3)c2=O)cc1	inactive
O=C(N[C@H]1CN2CCC1CC2)c1ccc(Cl)cc1	inactive
CNC(=O)N1N=C(c2ccc(N)cc2)c2cc3c(cc2CC1C)OCO3 (stereo not drawn)	inactive
CCN(CC)C(=O)N[C@@H]1C=C2c3cccc4[nH]cc(c34)C[C@@H]2N(C)C1	inactive
Cc1ccc(-n2c(/C=C/c3ccc(Br)s3)nc3ccccc3c2=O)cc1	inactive
COc1ccc(-n2c(/C=C\c3ccccc3F)nc3ccccc3c2=O)cc1OC	inactive
CCOc1ccc(NC(=O)c2cccn(Cc3cccc(Cl)c3)c2=O)cc1	inactive
O=c1c2ccccc2nc(/C=C/c2cccc3ccccc23)n1-c1ccccc1Cl	inactive
CC(C)N[C@@H]1CCn2c(=O)[nH]c3cccc(c32)[C@@H]1O	inactive
